Records with an inconclusive call do not appear. Entries that show only a call come without a potency. Active and inactive are the calls of the source. The call rests on the fitted dose curve; in most records, active means well fitted inhibition curve with a large enough effect; inconclusive means small, poorly fitted or top-dose-only effect; inactive means flat fitted curve, though single readings scatter.
Biological target: Aldehyde dehydrogenase, mitochondrial (Homo sapiens) (UniProt P05091)
Assay: qHTS for Inhibitors of the Aldehyde Dehydrogenase Family (ALDH2) Primary screen (AID 2061308); further: nearly all actives have a fitted effect of over 55% in size
Settings: ALDH2 enzyme inhibition qHTS, 1536-well; series mostly up to 56 µM
Potency means the concentration at half of the fitted maximal effect.

Row | Compound | Potency
1 | c1cc2c3c(cccc3c1)NC(c1ccc3c(c1)OCO3)N2 | inactive
2 | COc1ccc(/C=C(\C)C2Nc3cccc4cccc(c34)N2)cc1 | inactive
3 | O=C1c2ccccc2C(=O)c2cc(S(=O)(=O)Nc3cccc4cccnc34)ccc21 | inactive
4 | N#Cc1cccc(CSc2nc3ncc(Br)cc3[nH]2)c1 | inactive
5 | C/C(=C\c1ccc2c(c1)OCO2)C1Nc2cccc3cccc(c23)N1 | inactive
6 | O=C(O)c1cccc(-c2noc(-c3cccc(F)c3)n2)c1 | inactive
7 | O=C(O)c1cccc(-c2noc(-c3ccc(F)cc3)n2)c1 | inactive
8 | CCC(=O)NC(c1cc(Cl)c2ccccc2c1O)C(C)C (stereo not given) | inactive
9 | CC1(C)OB(c2ccc(O)c3ncc(N4CCNCC4)cc23)OC1(C)C | inactive
10 | CC(C)N1CCc2c(sc(NC(=O)c3ccccc3)c2-c2nc3ccccc3s2)C1 | 22.4 µM (active)
11 | CC(C)(C)OC(=O)N[C@@H](Cc1ccc(O[S+](=O)([O-])c2cccnc2)cc1)C(=O)N1CCN(c2ccccc2)CC1 | inactive
12 | Cc1ccc2nc3sc(C(=O)NCCc4cccnc4)cc3cc2c1 | inactive
13 | Oc1ccc(/C=C/c2ccccc2)c2cccnc12 | inactive
14 | Cc1ccc(-c2ccc(=O)n(CC(=O)NCCc3ccccc3)n2)cc1 | inactive
15 | CN(C)C1CCN(Cc2cc(COCc3ccccc3)c3cccnc3c2O)C1 (stereo not given) | inactive
16 | COc1cccc(Nc2ccc(N3CCN(C(C)=O)CC3)cc2)c1OC | inactive
17 | COc1ccc(C(=O)NC(c2ccco2)c2cc(Cl)c3cccnc3c2O)cc1 (stereo not given) | inactive
18 | O=C(O)c1cccc(-c2noc(-c3ccccc3C(F)(F)F)n2)c1 | inactive
19 | Cc1ccc(S(=O)(=O)Nc2cnccc2C(=O)Nc2ccc(N3CCOCC3)cc2)cc1 | inactive
20 | Oc1ccc(COCc2ccc(F)cc2)c2cccnc12 | inactive

Row | Compound | Potency
21 | O=C(NC(c1ccco1)c1cc(Cl)c2cccnc2c1O)c1cccs1 (stereo not given) | inactive
22 | O=C(O)c1ccc(Cc2c(-c3cccc(-c4ccccc4)c3)[nH]n(-c3nc(C(=O)O)cs3)c2=O)cc1 | inactive
23 | COc1ccc(CNc2ccc(N3CCN(C(C)=O)CC3)cc2)cc1OC | inactive
24 | CNC(=O)c1ccccc1Nc1cc(Nc2ccc(N3CCOCC3)cc2OC)ncc1C(F)(F)F | inactive
25 | Cc1ccc(S(=O)(=O)Nc2cccc3ccc[n+](C)c23)cc1 | inactive
26 | CC(=O)c1ccc(N2CCN(S(=O)(=O)c3cc4c(cc3Cl)NC(=O)C4)CC2)cc1 | inactive
27 | Cc1ccnc(NC(=S)N2CCCC(Nc3cccc(C(F)(F)F)c3)C2)c1 (stereo not given) | inactive
28 | CN(C)c1cnc2c(O)ccc(C(=O)O)c2c1 | inactive
29 | COc1ccc2nc(-c3cccc(C)c3)sc2c1 | inactive
30 | Cc1ccc(-c2cc(C(=O)Nc3ccccn3)c3ccccc3n2)cc1C | inactive
31 | C=C1CC[C@@H]2[C@](C)(CO)[C@H](O[C@@H]3O[C@H](CO)[C@@H](O)[C@H](O)[C@H]3O)CC[C@@]2(C)[C@@H]1C/C=C1/C(=O)OC[C@H]1O | inactive
32 | COc1ccccc1-c1nc(-c2cccc(C(=O)O)c2)no1 | inactive
33 | COc1ccc(OC)c(NC(=O)c2ccccc2OC(C)=O)c1 | inactive
34 | CC(=O)NC(c1cc(Cl)c2ccccc2c1O)C(C)C (stereo not given) | inactive
35 | O=[N+]([O-])c1ccccc1S(=O)(=O)Nc1cccc2cccnc12 | inactive
36 | CO[C@H]1c2cc(C(C)C)c(O)c(O)c2[C@@]23CCCC(C)(C)C2[C@@H]1OC3=O (stereo not given in full) | inactive
37 | COc1cncc(NC(=O)c2cccs2)c1 | inactive
38 | CC(=O)c1ccc(N2CCN(S(=O)(=O)c3ccc4c(c3)C(Cl)(Cl)C(=O)N4)CC2)cc1 | inactive
39 | c1csc(CNc2ccc(N3CCCCC3)cc2)c1 | inactive
40 | Cc1ccc(-c2ccc(=O)n(CC(=O)NCCc3ccncc3)n2)cc1 | inactive
